# Experiments:
# Assay in all cases: pooled miR-30 sensor sort-seq; sequence = guide strand
# Settings in all cases: shRNA
# MAGOH = molecular target: MAGOH
# MALL = molecular target: MALL
# MAMSTR = molecular target: MAMSTR
# MAGOHB = molecular target: MAGOHB
# MCM6 = molecular target: MCM6
# MED17 = molecular target: MED17
# MED31 = molecular target: MED31
# MED28 = molecular target: MED28
sequence,measurement,setting,value
TCTGATCATGACATCATTCTTG,sensor-assay potency score (higher = more potent),MAGOH,0.0716
AATTAATGTAGTAAATTCTTGG,sensor-assay potency score (higher = more potent),MALL,-0.359
TGGAGTCAGATAAGTCAGCGGA,sensor-assay potency score (higher = more potent),MAMSTR,-0.63
TTCTTCCATTACACTCTTGTGC,sensor-assay potency score (higher = more potent),MAGOHB,-0.965
TTGTAAAATCCAAACAAGTAAG,sensor-assay potency score (higher = more potent),MALL,-1.62
TATCTTAACTTCCCGTCCGGTC,sensor-assay potency score (higher = more potent),MAGOH,-1.04
AATTACAATTTCAAGCTCCTGT,sensor-assay potency score (higher = more potent),MAGOHB,0.142
AAACTAAACATTTCAAGTCTTG,sensor-assay potency score (higher = more potent),MAGOHB,-0.697
TAAAGTCACACTTGTCACCAGC,sensor-assay potency score (higher = more potent),MCM6,-0.442
TTCTGTAGCTCAGATCTCCGAG,sensor-assay potency score (higher = more potent),MED17,0.121
TCGATTTCCAGCATCATCTGTC,sensor-assay potency score (higher = more potent),MED31,0.22
TATTGGAGCAGCTCTAACATGT,sensor-assay potency score (higher = more potent),MED31,-0.528
TTTGTAAGAAAAAACATTCTGT,sensor-assay potency score (higher = more potent),MED28,0.226
TTTTTTGTCTTCACTGTACAAA,sensor-assay potency score (higher = more potent),MED31,-0.668
TACAACACACACCATTATCAGC,sensor-assay potency score (higher = more potent),MCM6,-1.14
TTAGTTCTGACACATCCTCTTT,sensor-assay potency score (higher = more potent),MED28,-0.943
TTCCGCTGTAATTCATTCCTTA,sensor-assay potency score (higher = more potent),MED28,0.0365
AACATGTGTAAACACTGAGGGT,sensor-assay potency score (higher = more potent),MED31,-0.84
TATTATTTTACATCTTGTCATA,sensor-assay potency score (higher = more potent),MED17,-1.34
TTGATCTAGATTGACATCAGGT,sensor-assay potency score (higher = more potent),MCM6,0.643
TAGAACATGATCATAGTGTGTG,sensor-assay potency score (higher = more potent),MCM6,0.881
ATGAATAGCAACTTGATCCCGC,sensor-assay potency score (higher = more potent),MCM6,0.187
TTGCTGAACTGCATGTACCTGG,sensor-assay potency score (higher = more potent),MED17,0.418
TTGATTTATTCAGTAACCGGAA,sensor-assay potency score (higher = more potent),MCM6,-0.345
TAACTTGCTCTGGTTTCTGGAC,sensor-assay potency score (higher = more potent),MED28,-0.587
TACACTAGGTGTCTCAACTGGT,sensor-assay potency score (higher = more potent),MED17,0.232
TTGGAGCAGCTCTAACATGTGT,sensor-assay potency score (higher = more potent),MED31,-0.598
TTTACATAAGAGAACATTCTGT,sensor-assay potency score (higher = more potent),MED17,-0.192
TCGTCCACCAAAGTACTGCTGG,sensor-assay potency score (higher = more potent),MED28,-0.123
TCTATGTACAACTCGAATCTGC,sensor-assay potency score (higher = more potent),MED17,-0.242
TCGAATTTCTTCCTGATCGGTG,sensor-assay potency score (higher = more potent),MED28,-0.612
TTATCTTGTAAAACATCACTTT,sensor-assay potency score (higher = more potent),MED17,-0.0835
TTCGAATTTCTTCCTGATCGGT,sensor-assay potency score (higher = more potent),MED28,-0.329
TTGTCTTTGAAGTAACCTCTTT,sensor-assay potency score (higher = more potent),MED31,-0.371
TTTATGAAACTCTCTAATCAGT,sensor-assay potency score (higher = more potent),MED17,-0.898
TAAGAAAAAACATTCTGTCTGT,sensor-assay potency score (higher = more potent),MED28,0.366
TTTTATTCCACTGAACTTCTTT,sensor-assay potency score (higher = more potent),MED17,0.579
TTGATTTATGTCTTCATTGTAG,sensor-assay potency score (higher = more potent),MCM6,-0.457
TAGATTTTTATCTTGACTCATC,sensor-assay potency score (higher = more potent),MCM6,-0.898
TGTCTGTCTTGCAATATCCAGA,sensor-assay potency score (higher = more potent),MED28,-0.689
TTCAGGTATCTTTTTATCCAGA,sensor-assay potency score (higher = more potent),MED17,-0.5
TATCTTTTTATCCAGATCGAGA,sensor-assay potency score (higher = more potent),MED17,-1.18

# Reference: the OligoGym collection
